About 83,000 compounds went through this panel and 20% of them were active in at least one assay; those are over-represented in the sample as a whole.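 Testing used 96-well plates and a 48-hour single-concentration exposure. Example: -40 means 40% of the starting cells died.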 The source made the active and inactive calls. Rule for the calls: active = growth percent below 10; inactive = the rest.
Each compound was assayed on SF-295 CNS (assay: NCI-60 one-dose screen, 48 h (100 = growth as untreated, 0 = no growth, -100 = all killed)). Conditions: 10 µM.

| Compound | growth |
| --- | --- |
| COc1ccc(N2N=C(c3ccc4c(c3)OCCO4)CC2c2cccc(NC(=O)CCCNS(=O)(=O)c3ccc(F)cc3)c2)cc1 (configuration not stated) | 65.2% (inactive) |
| COc1cc(/C=N/NC(=O)c2ccc3nc(-c4ccc(Cl)cc4)[nH]c3c2)cc(OC)c1OC | -73.7% (active) |
| O=C(N=Nc1c(O)[nH]c2ccc(Br)cc12)c1ccc2nc(-c3ccccc3)[nH]c2c1 | -81.9% (active) |
| COc1ccccc1[C@H]1C(C(=O)c2ccc(Cl)cc2)C2(N[C@@H]1c1ccccc1)C(=O)Nc1ccc(Cl)cc12 (some centres not stated) | 2.46% (active) |
| O=c1cc(-c2ccccc2)oc2cc(OCCCNCc3ccccc3)cc(O)c12 | -81.8% (active) |
| O=C1Nc2cc(-c3ccc(NC(=O)c4cccs4)cc3)ccc2/C1=C/c1ccc[nH]1 | 55.1% (inactive) |
| O=C(c1ccc(O)cc1)C1[C@H](c2ccc(Br)cc2)[C@@H](c2ccccc2)NC12C(=O)Nc1ccccc12 (some centres not stated) | 29.9% (inactive) |
| C=C1CCC2C3(C)COC(c4ccccc4F)OC3CCC2(C)C1C/C=C1/C(=O)OCC1O (configuration not stated) | -36.1% (active) |
| C=C1CCC2C3(C)COC(c4c(F)cccc4F)OC3CCC2(C)C1C/C=C1/C(=O)OCC1O (configuration not stated) | -21% (active) |
| COc1cccc(/C=C2\N=C(C)N(CCc3ccc(S(N)(=O)=O)cc3)C2=O)c1 | 105% (inactive) |
| C=C1CCC2C3(C)COC(c4cccc(F)c4)OC3CCC2(C)C1CC(O)C1=CCOC1=O (configuration not stated) | 74.5% (inactive) |
| Cn1cc(-c2cc(N)n3nc(-c4c[nH]c5ccc(Br)cc45)cc3n2)c2cccnc21 | -91.9% (active) |
| C=C1CCC2C3(C)COC(c4c(F)cccc4F)OC3CCC2(C)C1CC(O)C1=CCOC1=O (configuration not stated) | 79.4% (inactive) |
| Brc1ccc(/C=C/c2n(Cc3ccc4ccccc4c3)c3ccccc3[n+]2Cc2ccc3ccccc3c2)cc1 | -65.4% (active) |
| O=C(Nc1ccc(I)cc1)Nc1nc2ccc([N+](=O)[O-])cc2s1 | -95.4% (active) |
| O=C(N/N=C/c1ccc(B(O)O)o1)c1[nH]c2ccc(Br)cc2c1-c1ccccc1 | -8.66% (active) |
| CONC[C@]1(C)C=C2C(=O)[C@](C)(O)C3(CC3)C(C)=C2[C@H]1O | -9.33% (active) |
| O=C(Nc1cccc(-c2cn(-c3ccc4oc(=O)ccc4c3)nn2)c1)Nc1cc(C(F)(F)F)cc(C(F)(F)F)c1 | -45.7% (active) |
| CCCCCCCCCCCCCCCCCCCC(=O)NCCc1c[nH]c2ccc(OC(=O)CCCC(=O)OCCOOCCOOCCOOCCOOCCOOCCOOCCOOCCOOCCOOCCOOCCOOCCOC)cc12 | 13.3% (inactive) |

| Compound | growth |
| --- | --- |
| COc1ccc(/C(C)=N/N=C2C(=O)N(C)c3ccc(Br)cc32)cc1S(N)(=O)=O | 47.4% (inactive) |
| N#Cc1c(NC(=O)c2ccc(C(F)(F)F)cc2C(F)(F)F)sc2c1CCC(=O)C2 | -21.7% (active) |
| CNCc1cccc2c1OCCCCCC[C@@](C)(O)CC1(CC1)S(=O)(=O)c1ccc(cc1)-c1cnc(N)c(n1)C(=O)N2 | -100% (active) |
| COc1cc(OC(F)(F)F)ccc1C(=O)Nc1sc2c(c1C#N)CCC(=O)C2 | 60.7% (inactive) |
| Nc1n[nH]c2cccc(C#Cc3cccc(NC(=O)Nc4cc(C(F)(F)F)cc(C(F)(F)F)c4)c3)c12 | -75.3% (active) |
| N#Cc1c(-c2ccc(F)cc2)nc(SCc2ccc([N+](=O)[O-])cc2)nc1N1CCOCC1 | 41.5% (inactive) |
| CC1=N/C(=C\c2ccc(N(C)C)cc2)C(=O)N1CCc1ccc(S(N)(=O)=O)cc1 | 99.7% (inactive) |
| CN(CCF)c1ccc(/C=C/C(=O)c2ccc(N)cc2O)cc1 | 80.4% (inactive) |
| O=C(c1ccc(Cl)cc1)C1[C@H](c2ccccc2Br)[C@@H](c2ccccc2)NC12C(=O)Nc1ccccc12 (some centres not stated) | 12.9% (inactive) |
| O=C(Nc1cc(Cl)cc(Cl)c1)Nc1cc(Cl)cc(Cl)c1 | -47.9% (active) |
| O=C(c1ccc(O)cc1)C1[C@H](c2ccc(Br)cc2)[C@@H](c2ccccc2)NC12C(=O)Nc1ccc(Br)cc12 (some centres not stated) | -22.7% (active) |
| COc1ccccc1[C@H]1C(C(=O)c2ccc(O)cc2)C2(N[C@@H]1c1ccccc1)C(=O)Nc1ccc(Br)cc12 (some centres not stated) | 27.9% (inactive) |
| CN1CCN(c2ccc(C(=O)/C=C/c3ccc(C#N)cc3)cc2)CC1 | 78.2% (inactive) |
| CC(C)(C)Nc1nc2cc(Cl)c(Cl)cc2nc1S(C)(=O)=O | 91.1% (inactive) |
| COc1cc(/C=C/C(=O)c2cc(OC)c(OC)c(OC)c2)ccc1Oc1nc(Nc2ccc(F)cc2)nc(N(C)C)n1 | -55.2% (active) |
| C=C1CCC2C3(C)COC(c4cc(F)cc(F)c4)OC3CCC2(C)C1C/C=C1/C(=O)OCC1O (configuration not stated) | -82.7% (active) |
| Cc1cc(C(F)(F)F)ccc1C(=O)Nc1sc2c(c1C#N)CCC(=O)C2 | -25.5% (active) |
| N#Cc1c(Cl)nc(SCc2ccc(F)cc2)nc1-c1ccc(F)cc1 | 90% (inactive) |

— PubChem BioAssay (NCI)
